From PubChem BioAssay (NCI)
This is part of a sample that, as a whole, favours compounds with a hit. Of some 83,000 tested, about 20% had one in any assay.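 Step 1: grow cells in 96-well plates. Step 2: add test compound at a single concentration. Step 3: incubate 48 h. Step 4: record percent growth.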 Activity calls are given as the source filed them.

system: MCF7 breast; assay: NCI-60 one-dose screen, 48 h (100 = growth as untreated, 0 = no growth, -100 = all killed); settings: 10 µM unless noted
Procedure: Growth inhibition of the MCF7 human tumor cell line is measured as a screen for anti-cancer activity. Cells are grown in 96 well plates and exposed to the test compound for 48 hours. Compounds are tested at a single concentration, which is 10^-5 M for most compounds. The reported endpoint is percent growth (GI% or GIPRCNT), where numbers from 0 - 100% represent growth inhibition, and numbers from -100% - 0 represent cell death. For example, a value of 40 represents 60% growth inhibition. A value of 0 means no net growth occurred over the course of the experiment. A value of -40 indicates 40% of cells at the beginning of the experiment died by the end of the experiment. A value of -100 means all cells are dead at the end of the experiment.
NCI-60 Human Tumor Cell Lines Screen was performed using the standard one-dose NCI protocol, which is described in more detail at https://dtp.cancer.gov/discovery_development/nci-60/default.htm.
Compounds with GIPRCNT values below 10 were considered active. Activity score was based on GIPRCNT using the following formula: […]
Score is 0 for GIPRCNT values of 100 or above, 50 for GIPRCNT values of 0, and 100 for GIPRCNT values of -100.

Row | SMILES | growth
1 | COC(=O)c1[nH]nc2c1C1(C(=O)c3cccc4cccc1c34)C(C#N)=C(N)O2 (stereo not given) | 84.3% (inactive)
2 | CC(=O)C1=C(C)NC(NN)=NC1c1cccc(Cl)c1 (stereo not given) | 92.3% (inactive)
3 | N#Cc1cnc2ccc(-c3cnc4[nH]ncc4c3)cc2c1N1CCc2cc(F)c(Cl)cc21 | -2.16% (active)
4 | O=C(Nc1cccc(Cl)c1)Nc1nc2ccc([N+](=O)[O-])cc2o1 | 12.1% (inactive)
5 | NS(=O)(=O)c1ccc(Nc2nc(N/N=C/c3ccc(Cl)cc3)nc(Nc3ccccc3)n2)cc1 | 38.7% (inactive)
6 | C=C(C)[C@@H]1CC[C@]2(COP(=O)(OCC)OCC)CC[C@]3(C)[C@H](CC[C@@H]4[C@@]5(C)CCCNC(C)(C)[C@@H]5CC[C@]43C)[C@@H]12 | 13.8% (inactive)
7 | COc1ccc2c(c1)c(CC(=O)[Se]CC(=O)O)c(C)n2C(=O)c1ccc(Cl)cc1 | 37.4% (inactive)
8 | O=C(Cn1c(-c2ccccc2)nc2cc(Cl)c(Cl)cc21)N=Nc1c(O)[nH]c2ccc(Cl)cc12 | 71.8% (inactive)
9 | COc1cc(OC)c(/C=C/S(=O)(=O)Cc2ccc(OC)c(NCC(=O)NO)c2)c(OC)c1 | 11% (inactive)
10 | COc1cc2oc(-c3cccc(N)c3)cc(=O)c2c(OC)c1OC | 96.3% (inactive)
11 | O=C(Cn1cc[n+](CC(=O)c2ccc(-c3ccccc3)cc2)c1)Nc1cccc2cccnc12 | 51.4% (inactive)
12 | CC(=O)N(C)C1CCc2c(sc(NC(=O)c3ccc(C(C)(C)C)cc3)c2C(N)=O)C1 (stereo not given) | 59.8% (inactive)
13 | CC(=O)O[C@@H]1C(=O)N(c2cnccn2)[C@H]1c1ccccc1[N+](=O)[O-] | 15.5% (inactive)
14 | CCNC(=O)Oc1ccc(/C(=C(/C)c2ccccc2)c2ccc(OCCN3CCCCCC3)cc2)cc1 | 7% (active)
15 | O=C(Nc1nc2ccc([N+](=O)[O-])cc2s1)Nc1ccccc1Cl | 55.8% (inactive)
16 | NC(N)=Nc1ccc(Oc2cccc(Nc3ccc(Br)c(C(F)(F)F)c3)c2)cc1 | -1.08% (active)
17 | CCNC(=O)N1CCc2cc(OC)c(OCCc3ccc(OC)c(N)c3)cc2C1c1cc(C)c(C)cc1C (stereo not given) | 22.7% (inactive)
18 | O=C1Nc2ccccc2/C1=C/c1ccc(CO)n1-c1ccc(Cl)cc1 | 24.1% (inactive)
19 | CCOC(=O)c1c(Nc2ccccc2)nn2c(-c3cccs3)ccnc12 | 90.5% (inactive)
20 | CN1CCN(Cc2ccc(NC(=O)c3cncc(C#Cc4cnn5cccnc45)c3)cc2C(F)(F)F)CC1 | -2.5% (active)

Row | SMILES | growth
21 | COc1ccc(-c2nc3cccc(O)c3c(=O)n2Cc2ccccc2)cc1COc1ccc(NC(C)=O)cc1 | 37.1% [3 µM] (inactive)
22 | O=C(CN1CCN(c2cc(=O)n(-c3ccccc3)c3ccccc23)CC1)Nc1cccc(C(F)(F)F)c1 | 29.1% (inactive)
23 | CS(=O)(=O)Nc1cc(-c2ccc3ncc(C#N)c(NCc4ccccc4O)c3c2)cnc1Cl | 1.5% (active)
24 | C/C(=N\O)[C@H]1C[C@]23CC[C@]4(C)[C@H](CC[C@@H]5[C@@]6(C)CC/C(=N/O)C(C)(C)[C@@H]6CC[C@]54C)[C@H]2[C@H](C)C1(C)OC3 | 93.3% (inactive)
25 | O=C(NNc1nc2cc(F)cc(F)c2n2cccc12)c1cnccn1 | 3.97% (active)
26 | Cn1ccnc1C(=O)/C=C/c1ccc(CNC(=O)c2ccc(S(F)(F)(F)(F)F)cc2)cc1 | 13.3% (inactive)
27 | CC(C)(O)c1cncc(-c2ccc3ncnc(NCc4ccccc4)c3c2)c1 | 58.5% (inactive)
28 | CNC(=O)c1cc(-n2ccc3cc(NC(=O)Nc4ccc(N5CCOCC5)c(C(F)(F)F)c4)ccc32)ccn1 | 35.3% (inactive)
29 | Cc1[nH]c(C(=O)Nc2ccccc2OCc2cccc(C(=O)N3CCC[C@@H](N)C3)c2)c(Cl)c1Cl | -77.5% (active)
30 | COc1ccc(/C(N)=N/C(N)=N/c2nc3ccccc3s2)cc1 | 71.2% (inactive)
31 | COc1ccccc1N1CCN(C2=CC(=O)C(C)=C(C)C2=O)CC1 | 83.5% (inactive)
32 | COc1c(N2CC3CCCNC3C2)c(F)cc2c(=O)c(C(=O)N/N=C/c3c[nH]c4ccccc34)cn(C3CC3)c12 (stereo not given) | 55% (inactive)
33 | COc1ccccc1-n1cc(C#N)c(N)c1C(=O)c1ccc(C)cc1 | 51.3% (inactive)
34 | CCOC(=O)c1c(Nc2ccccc2)nn2c(-c3ccc(Cl)cc3)ccnc12 | 81.3% (inactive)
35 | Cc1ccc(CSc2nc(-c3ccc(Cl)cc3)c(C#N)c(N3CCNCC3)n2)cc1 | 58.5% (inactive)
36 | CCN1CCN(C(=O)[C@]23CCC(C)(C)C[C@H]2C2=CC[C@@H]4[C@@]5(C)Cc6c([nH]c7ccccc67)C(C)(C)[C@@H]5CC[C@@]4(C)[C@]2(C)CC3)CC1 | 78.1% (inactive)
37 | CC1=NC2=NN3C(=NN2C(c2ccccc2)=C1)N=NC(c1ccc(Br)cc1)=C3c1ccc(Br)cc1 | 94.4% (inactive)
38 | NC(N)=Nc1ccc(Nc2cccc(Nc3ccc(Cl)c(C(F)(F)F)c3)c2)cn1 | 2.25% (active)
39 | Cn1ccnc1C(=O)/C=C/c1ccc(CNC(=O)c2ccc(F)cc2)cc1 | 11.6% (inactive)
40 | COc1ccc(C(=O)CSc2nc3c(c(Nc4ccc(S(N)(=O)=O)cc4)n2)CCCC3)cc1 | 97.8% (inactive)
